Data: PubChem BioAssay AID492972 (The Scripps Research Institute Molecular Screening Center, 2010)
Screen size: about 340,000 compounds; about 930 (0.27%) were called active. The entries come from a sample that favours actives as a whole. A number with no mark means an inactive call.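 How the source made its calls: active means inhibition above the screen-wide average of all tested compounds plus 3 SD (cut at about 25% in these data); inactive means the rest.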

biological target: Platelet-activating factor acetylhydrolase IB subunit alpha1 (Homo sapiens) (UniProt Q15102); assay: inhibition of PAF acetylhydrolase 1B subunit 3 – biochemical, fluorescence polarization, human, primary screen (AID 492972); details: recombinant PAFAH1B3, FP-rhodamine probe, at 3.39 µM, stronger effect = higher value;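 further: 0% = enzyme with DMSO only and 100% = wells lacking PAFAH1B3 protein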
Sequence (Q15102 whole entry, looked up): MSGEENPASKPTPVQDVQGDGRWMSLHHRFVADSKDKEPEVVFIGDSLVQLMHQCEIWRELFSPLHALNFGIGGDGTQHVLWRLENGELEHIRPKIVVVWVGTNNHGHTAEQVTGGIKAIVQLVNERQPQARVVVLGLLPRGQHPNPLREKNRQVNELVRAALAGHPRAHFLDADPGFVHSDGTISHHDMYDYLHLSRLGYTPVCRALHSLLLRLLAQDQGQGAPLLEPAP

Row | Structure (SMILES) | inhibition
1 | COc1cc(OC)cc(-c2c(C#Cc3ccsc3)c3cc(-c4ccc(SC)cc4)ccc3n2C)c1 | 11.8%
2 | O=C(Nc1ccccc1Cl)N1CCN(c2ccc3nncn3n2)CC1 | 2.34%
3 | O=C(Nc1ccc(OC(F)(F)F)cc1)c1ccc2c(c1)no[n+]2[O-] | 51.2% (active)
4 | COC(=O)C1=C(C)N(C)C(=O)NC1c1ccc([N+](=O)[O-])o1 (configuration not stated) | 0.98%
5 | COc1ccc(NC(=O)ON=C2c3ccccc3-c3ccccc32)cc1 | 31.6% (active)
6 | O=Cc1cn(-c2ccccc2)nc1-c1ccccn1 | 0.88%
7 | Cc1c2cnn(CC(=O)NCc3ccccn3)c(=O)c2c(C)n1Cc1ccc(Cl)cc1 | 0.23%
8 | CCOC(=O)C1=C(C)c2ccccc2OC1(C)C(=O)OCC (configuration not stated) | 2.09%
9 | O=C(NN=C1CCC(=NNC(=O)c2cccnc2)CC1)c1cccnc1 | 8.42%
10 | N#Cc1ccc(S(=O)(=O)NCC(=O)OCC(=O)NCCc2ccccc2)cc1 | -8.29%
11 | CCNC(=O)NNC(=O)C1CC(c2cccs2)=NO1 (configuration not stated) | 14.9%
12 | CC1CCN(CCCn2c(SCC(=O)NC3CCCC3)nc3ccccc3c2=O)CC1 | 6.29%
13 | COc1cccc(/C=C/C(=O)OCC(=O)N2CCN(c3ccccc3)CC2)c1 | -3.05%
14 | COc1ccccc1-c1nnc2n1N=C(c1ccc(OC(F)F)c(OCC3CC3)c1)CS2 | -0.82%
15 | Cc1cc(OCCN2CCCC2)cc(C(C)C)c1 | 3.65%
16 | O=C(NCCc1ccccc1)Oc1ccc(Cl)cc1 | 2.38%
17 | N#CC(Cc1cc2ccccc2n1S(=O)(=O)c1ccccc1)OCc1ccccc1 (configuration not stated) | 4.5%
18 | COc1ccc(S(=O)(=O)N2CCOCC2)cc1NC(=O)Cc1coc2cc(C)ccc12 | 9.79%
19 | COc1ccc(N2CCN(C(=O)CN3C(=O)COc4ccccc43)CC2)cc1 | 3.49%
20 | COCCNC(=S)N1CCC(NC(=O)C23CC4CC(CC(C4)C2)C3)CC1 | 7.45%
21 | Fc1c(F)c(C(F)(F)F)c(F)c(F)c1N1CCN(c2ccc3nnc(C(F)(F)F)n3n2)CC1 | 6.38%
22 | O=C(Nc1ccc(CN2CCOCC2)cc1)c1cc(Cl)ccc1Cl | 7.42%
23 | CC(NCC(=O)Nc1ccccc1C(=O)NC1CC1)c1ccccc1Cl (configuration not stated) | 3.15%

Row | Structure (SMILES) | inhibition
24 | Cc1ccc(F)cc1NC(=O)Cc1nn(C)c(=O)c2ccccc12 | -8.34%
25 | CC(C)n1cnc2c(NCc3ccccc3)cc(OCC3CCN(C)CC3)cc21 | 49.8% (active)
26 | ON=C1/C(=N\O)CC2(C/C1=N/O)OCCO2 | 32.1% (active)
27 | N#CCC(=O)N/N=C/c1cn(Cc2ccc3ccccc3c2)c2ccccc12 | -0.94%
28 | COC(=O)C1=C(C)NC2=C(C(=O)c3ccccc32)C1c1ccc(-c2ccc(C(=O)O)cc2)o1 (configuration not stated) | 46.5% (active)
29 | COC(=O)CNC(=O)C(CCSC)NC(C)=O (configuration not stated) | -4.04%
30 | OC(c1ccccc1)C(CN1CCOCC1)c1ccccc1 (configuration not stated) | 0.69%
31 | CCOCCCN(C)C1CCN(C(=O)c2oc3ccccc3c2NC(=O)COc2cccc(C)c2)CC1 | 7.03%
32 | COc1cc2c(C(=O)N(C)c3cc(Cl)ccc3OC)cn(C)c(=O)c2cc1OC | 6.3%
33 | CCC(C)N1C(=S)SC(C)(C)C1N(O)C(=O)NC1CCCCC1 (configuration not stated) | 3.27%
34 | Cc1ccc(S(=O)(=O)N2CCN(C(=O)Cc3sc(C)nc3-c3ccc(F)cc3)CC2)c(C)c1 | 4.17%
35 | COc1cc(NC(=O)COC(=O)c2ccc([N+](=O)[O-])s2)cc(OC)c1OC | 23.3%
36 | COC(=O)Cc1ccc(N(Cc2ccccc2F)S(=O)(=O)c2ccc(Br)cc2)cc1 | 8.61%
37 | CN(C1CCS(=O)(=O)C1)S(=O)(=O)c1ccc2ccccc2c1 (configuration not stated) | 3.01%
38 | C[C@H](NC(=O)c1ccccc1Cl)C(=O)OCC(=O)N1CCN(c2ccccc2)CC1 | 2.77%
39 | COCCNC(=O)Nc1ccc2nc(-c3ccco3)c(-c3ccco3)nc2c1 | 26.5% (active)
40 | COc1ccc(C(=O)NC(=S)N2CCCCC2c2cccnc2)cc1OC (configuration not stated) | -1.07%
41 | CCN(CC(=O)Nc1c(F)cccc1F)C(=O)c1cnc(C)cn1 | -0.64%
42 | O=c1[nH]cccc1-c1nc2ccccc2n1Cc1ccc(Cl)cc1 | 6.48%
43 | CC(=O)Nc1ccccc1OC(C)C(=O)N1CCC(C)CC1 (configuration not stated) | 1.25%
44 | Cc1ccc(CNS(=O)(=O)c2ccc3c(c2)N(C)CCO3)cc1 | 8.72%
45 | COc1ccc(C(C)=O)cc1COC(=O)Cn1cnc2ccccc2c1=O | 6.33%
46 | COc1ccc(NC(=O)CCCC(=O)c2ccccc2)cc1 | -0.24%

Row | Structure (SMILES) | inhibition
47 | CCOC(=O)CNC(=O)CSc1ncccc1-c1nc2ccccc2[nH]1 | -4.22%
48 | CCC(C)NC(=O)CN(C1CCCCC1)S(C)(=O)=O (configuration not stated) | -2.01%
49 | Cc1ccc(C)c2[nH]c(=O)c(CCNC(=O)CC(C)C)cc12 | 13.2%
50 | CN1CCN(/N=C2/C(=O)Nc3ccc([N+](=O)[O-])cc32)CC1 | 1.85%
51 | Nc1ccc2nc3c(=O)[nH]c(=S)[nH]c3nc2c1 | 48.8% (active)
52 | COc1ccc([N+](=O)[O-])cc1NCC(=O)c1ccc(C)cc1 | 8.91%
53 | CCCCNC(=O)N(O)C1N(/N=C/c2ccccc2O)C(=S)SC1(C)C (configuration not stated) | -1.86%
54 | COc1ccc(N(CC(=O)NCC2CCCO2)C(=O)CCC(=O)Nc2nccs2)c(OC)c1 (configuration not stated) | 2.48%
55 | CN(C)CCCCCN(C)Cc1cc2ccccc2o1 | 3.58%
56 | CCOC(=O)Cc1ncccc1C(=O)Nc1ccc(OC(F)(F)F)cc1 | 4.95%
57 | COc1ccc(C2=Nn3c(nnc3-c3ccccc3OC)SC2)cc1OC1CCCC1 | 38.3% (active)
58 | O=C1Nc2ccc([N+](=O)[O-])cc2C1=Nc1cccc(CO)c1 | 31.8% (active)
59 | CCOC(=O)CCCNC(=O)COC(=O)c1cc(Br)c(Br)s1 | -2.8%
60 | CCOC(=O)[C@H]1[C@H]2COc3ccc(Br)cc3[C@@H]2N2C(=O)CN(C)C(=O)[C@@]12C | 2.41%
61 | COc1nc(Oc2ccc(=O)n(C)n2)nc(N(C)C)n1 | 4.35%
62 | CCC(=O)NCc1cc(-c2nn(C)c(=O)c3ccccc23)ccc1OC | -3.52%
63 | Cc1nc(CNS(=O)(=O)c2ccc(Oc3ccccc3)cc2)cs1 | 13.7%
64 | O=P(c1ccc2c(c1)OCCO2)(N1CCOCC1)N1CCOCC1 | 6.13%
65 | COc1ccc(C(=O)COC(=O)c2ccc([N+](=O)[O-])s2)cc1OC | 33.9% (active)
66 | c1ccc(CC2CCN(c3nc4ccccc4n4cnnc34)CC2)cc1 | -2.84%
67 | CCOC(=O)c1ccc(-c2ccc(C(=O)Nc3cccnc3)o2)cc1 | -6.74%
68 | Cc1ccc(N=C2NC(=O)/C(=C/C=C/c3ccco3)S2)cc1C | -1.25%
69 | c1coc(-c2nc3nc4ccccc4n3nc2-c2ccco2)c1 | 41.5% (active)

Row | Structure (SMILES) | inhibition
70 | CCOC(=O)C1=C(CN2CCc3ccccc32)NC(=O)NC1c1cc(C)ccc1C (configuration not stated) | 0.4%
71 | COc1ccc(CN(Cc2ccco2)S(=O)(=O)c2ccc(S(=O)(=O)N3CCCC3)cc2)cc1 | 4.29%
72 | COc1ccccc1N1CCN(c2nc(C)cc(=O)[nH]2)CC1 | 9.92%
73 | CSCCC(NC(=O)COc1ccccc1)C(=O)Nc1ccc(C)cc1 (configuration not stated) | 3.02%
74 | O=C(NC1=CC(=O)c2ccccc2C1=O)c1ccccc1 | 28.6% (active)
75 | O=C(O)c1ccc(Cn2cnc3c(=S)nc[nH]c32)cc1 | -3%
76 | O=C1c2cccc(OCC(=O)N3N=C(c4cccs4)CC3c3ccc(F)cc3)c2CCN1Cc1ccccc1 (configuration not stated) | 3.19%
77 | Cc1ccc(C)c(NC(=O)COC(=O)CSc2ccccc2)c1 | 1.73%
78 | CC(Sc1nncs1)C(=O)NCc1ccc2c(c1)OCO2 (configuration not stated) | 4.2%
79 | O=C(CCCC(=O)N(CC(=O)NC1CCCC1)Cc1ccccc1Cl)Nc1ccccn1 | 7.22%
80 | O=C(/C=C/c1ccc2c(c1)OCCO2)c1ccc(O)cc1 | -1.41%
81 | COc1ccccc1C(C)NC(=O)Cc1ccsc1 (configuration not stated) | 4.64%
82 | COc1ccccc1NS(=O)(=O)N(C)C | -5.67%
83 | Cc1ccc(NC(=O)COc2ccc(/C=N\NC(=O)c3cccnc3)cc2)cc1C | -9.46%
84 | O=C(NN=Cc1ccccc1O)NN=Cc1ccccc1O | 7.65%
85 | CC(C)c1ccc(NC(=O)[C@@H](NC(=O)N2CC(=O)Nc3ccccc32)C(C)C)cc1 | 6.6%
86 | CCc1ccc(OCC(=O)NCC(c2ccc(Cl)cc2)N2CCCCC2)cc1 (configuration not stated) | 1.46%
87 | Cc1ccc(S(=O)(=O)NNC(=O)Nc2cccc3ccccc23)cc1 | 3.24%
88 | COc1cccc(C2CC(c3ccccc3)=NN2S(=O)(=O)c2ccccc2)c1OC (configuration not stated) | 0.58%
89 | CCOC(=O)CC(NC(=O)C1c2ccccc2Oc2ccccc21)c1ccc(C)cc1 (configuration not stated) | 6.13%
90 | CC(C)c1ccc(S(=O)(=O)N2CCN(C(=O)CN3C(=O)NC(C)(c4ccccc4)C3=O)CC2)cc1 (configuration not stated) | 5.24%
91 | C/C=N/N(c1ccccc1)c1ccccc1 | 0.33%
92 | Cc1cc2cc3c(N)[nH]nc3nc2cc1C | 5.34%
